NS1 function inh = inhibitors of influenza NS1 protein function. Potency, µM (series often up to 46.1 µM). actives 0.4% (n = 270,000). AID 2326; calls by dose curve; further: actives are rising curves; nearly all actives have a fitted effect of over 50% in size
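Compounds were scored for reversing the slow growth caused by influenza A NS1 in S. cerevisiae, measured by optical density at 600 nm. Assay medium contained 2% galactose at pH 6.0; NS1-free yeast of the same strain were the positive control.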
Pf growth 96h = P. falciparum growth inhibition at 96 hour, primary screen for plastid delayed-death inhibitors; P. falciparum luciferase reporter growth, 96 h; Potency, µM (titrated, usually from 28.7 µM), most hits filed as inhibitors; actives 6.9% (n = 320,000); AID 504834
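Cell-based qHTS: luciferase-tagged P. falciparum in erythrocytes (2% hematocrit, 0.05% parasitemia final) incubated with compounds for 96 hours, 37 C, 5% CO2; luciferase detection reagent then added and luminescence measured.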
Pf growth 48h = inhibits P. falciparum growth in the first generation, 48 h | P. falciparum luciferase growth in erythrocytes, 48 h | Potency, µM (doses to about 28.7 µM), hits mostly inhibitors | actives 5.9% (n = 310,000)
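Luciferase-expressing parasites in RBCs, 2% Hct / 0.1% parasitemia final; RPMI 1640 + 0.5% Albumax; 37 C, 5% CO2, one generation; luminescence read-out, lower signal = inhibition.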
RE007 growth inh = less growth of the S. pombe RE007 Vpr strain; S. pombe RE007 Vpr strain, BacTiter-Glo ATP luminescence, 24 h; Potency, µM (titrated, usually from 92.2 µM), actives largely listed as inhibitors; actives 0.21% (n = 360,000); AID 651644; active means well fitted falling curve with a large enough effect; inconclusive means small, poorly fitted or top-dose-only effect; inactive means no such curve, though single readings can be large or run the other way; further: nearly all actives have a fitted effect of over 50% in size
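Fission yeast RE007 carrying one integrated HIV-1 vpr copy, seeded at OD 0.01 in PMG+AL medium with 23 nL pinned compound. Grown 24 h at 30 degrees; viability read by BacTiter-Glo luminescence after 5 min.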
SARS PLP yeast = inhibitors of SARS-CoV papain-like protease in yeast; S. cerevisiae expressing SARS-CoV PLpro, growth rescue; Potency, µM (titrated, usually from 32.9 µM), actives largely listed as activators; actives 0.19% (n = 330,000); calls by dose curve; further: nearly all actives have a fitted effect of over 55% in size
Numbers stand for hits; - = inactive; ? = inconclusive; . = no result shown; [ ] = another dose, or the depositor's remark. Sampled rows, rich in hits. Any-hit rate of the full collection: about 9.5%. Unless noted, the call rests on the fitted dose curve; in most records, active means well fitted inhibition curve with a large enough effect; inconclusive means small, poorly fitted or top-dose-only effect, or another doubt; inactive means no such curve, though single readings can be large or run the other way.

SMILES	NS1 function inh	Pf growth 96h	Pf growth 48h	RE007 growth inh	SARS PLP yeast
CN(CCCS(=O)(=O)[O-])c1ccc(/C=C/c2ccc3ccccc3[n+]2C)cc1	-	?	-	-	-
CCOC(=O)c1cnc(-n2nc(C)cc2C)nc1NC1CCCC1	-	?	1.5µM	-	-
CCCN(CC1CCCO1)C(=O)c1cc(COc2ccc(F)cc2F)on1 (stereo unspecified)	-	11.7µM	-	-	-
CCn1cc(C(=O)NC(C)C2CC3CCC2C3)cn1 (stereo unspecified)	-	-	-	-	-
CCCCn1c(N)c(N(CC(C)C)C(=O)CN2C(=O)NC3(CCC(C(C)(C)CC)CC3)C2=O)c(=O)[nH]c1=O (stereo unspecified)	.	.	.	-	.
CCCC(=O)OCC1CN(Cc2ccco2)S(=O)(=O)c2c(F)cccc2O1 (stereo unspecified)	.	.	.	-	.
Cc1ccc(C(=O)NCC(=O)Nc2ccncc2)s1	-	-	-	-	-
CC(C)(C)CC(C)(C)c1cc(O)c(O)c(CN2CCCCC2)c1	-	.	.	.	.
COC(=O)C1=NN(c2ccc(C)cc2)C2(S1)SC(C(C)=O)=C(C)N2c1ccccc1 (stereo unspecified)	-	.	10.4µM	?	-
O=[N+]([O-])c1cc(C2Nc3cccc4cccc(c34)N2)ccc1Cl	-	-	2.94µM	.	-
COc1ccc(/C=C/C(O)=C2/C(=O)N(C)C3(C)CC2c2ccccc2O3)cc1 (stereo unspecified)	-	-	13µM	-	-
Cn1cc(CN2CCCC(CO)(Cc3ccccc3)C2)c2ccccc21 (stereo unspecified)	-	-	11.7µM	-	-
CS(=O)(=O)N(CC(=O)NN=C1CCCCCC1)c1ccc(Oc2ccccc2)cc1	.	-	-	-	-
COc1ccc(C[C@H]2CN3C(=NC[C@@H]3Cc3ccccc3)N2CCNC(=O)c2ccc(C)c(Br)c2)cc1	-	5.2µM	?	-	-
O=C1c2cccc3cc([N+](=O)[O-])cc(c23)C(=O)N1/N=C/c1ccc(O)cc1O	-	?	12µM	-	-
CC(=O)Nc1cc(-c2ccc(Cl)cc2)nn1-c1ccccc1	-	9.3µM	-	-	-
COc1cc(/C=C(\C#N)c2nc3ccccc3s2)ccc1OCC(=O)Nc1ccccc1	-	-	?	-	-
CCSC(=Nc1ccccc1)Nc1ccccc1	-	-	-	-	-
O=C(CCNS(=O)(=O)c1ccccc1Cl)N1CCN(c2ccccn2)CC1	.	-	-	-	-
CCCCNC(=O)C1CCN(Cc2ccc(OCc3ccccc3)c(OC)c2)CC1	-	-	-	-	-
C[C@@H]1CCCN(CP(=O)(c2ccccc2)c2ccccc2)C1	-	.	.	.	.
CCOc1ccc(S(=O)(=O)N2CCOCC2)cc1NC(=O)CSCc1ccc(C)cc1	.	?	9.28µM	-	-
Cc1ccc(Cn2c(CN(C)Cc3ccccc3)nc3c2c(=O)n(C)c(=O)n3C)cc1	-	.	?	-	-
COc1ccccc1NC(=O)Nc1ccc2c(c1)nnn2C	-	9.3µM	.	-	-
CN(C)C(=O)C[n+]1cccc(/C=N/O)c1	-	-	-	-	-
SMILES	NS1 function inh	Pf growth 96h	Pf growth 48h	RE007 growth inh	SARS PLP yeast
Cc1cc(-c2ccc(C)c(S(=O)(=O)NCC3CCN(Cc4ccccc4F)CC3)c2)on1	-	-	?	-	-
O=C(CC12CC3CC(CC(C3)C1)C2)NC(=S)N1CCCCC1	-	9.3µM	-	-	?
CCc1c(C#N)c(N)nc(SCC(=O)OCc2ccccc2)c1C#N	-	?	9.28µM	-	-
Cc1ccc(/C=C(\NC(=O)c2ccccc2)C(=O)NC(Cc2ccccc2)C(=O)O)cc1 (stereo unspecified)	-	0.52µM	-	-	-
CSc1cc(C)c(OCC(=O)Nc2ccc(NC(C)=O)cc2)c(C)c1	-	-	-	-	-
OC[C@H]1OC(O)[C@H](O)[C@@H]1O (stereo partly specified)	.	-	?	-[18.4 µM]	.
COc1ccccc1OC(=O)CCN1c2ccccc2Sc2ccccc21	?	-	-	-	-
COc1ccc(S(=O)(=O)N2CCOCC2)cc1NC(=O)c1ccc(-n2nc(C)cc2C)cc1	-	?	10µM	-	-
Cc1c(Br)c([N+](=O)[O-])nn1CCCC(=O)NC(C)c1ccccc1 (stereo unspecified)	.	?	-	-	-
CNC(=S)Nc1cc(C(=O)N2CCCC2)ccc1N1CCCC1	-	5.2µM	-	-	-
Cc1ccc2nc(/C(C#N)=C/c3ccccc3C(=O)O)[nH]c2c1	-	?	2.08µM	-	-
O=C1CSc2ccc(S(=O)(=O)CCC(=O)NC3CCCCC3)cc2N1	-	?	-	-	-
Cc1ccccc1NC(=S)NCc1ccccc1	-	-	-	-	-
CC(C)NC(=O)C1(C)CCCCN1Cc1ccc(OCc2ccccc2)cc1 (stereo unspecified)	.	.	.	-[18.4 µM]	.
N#Cc1cccc(-c2csc(C(O)c3ccco3)n2)c1 (stereo unspecified)	.	.	.	-	.
Cc1ccc(C2=NN(C(=O)CSc3nc4ncc(Cl)cc4[nH]3)C(c3ccco3)C2)cc1 (stereo unspecified)	.	12µM	-	-	-
CC1COCC(C)N1C(=O)c1cccnc1 (stereo unspecified)	.	.	.	-	.
FC(F)(F)c1cc(-c2ccc3c(c2)OCO3)nc(NCc2ccco2)n1	-	-	-	-	-
CC(NC(=O)CN1CCN(S(=O)(=O)c2ccc(Br)cc2)CC1)c1ccccc1 (stereo unspecified)	.	-	?	-	-
OCCC1CN(CC#Cc2ccccc2)CCN1Cc1ccccc1F (stereo unspecified)	-	11.7µM	-	-	-
COc1ccccc1CNC(=O)c1ccccc1C(=O)NC(CC(C)C)C(=O)NCc1ccccc1OC (stereo unspecified)	-	?	-	-	-
Cc1cc(N2CCN(C)CC2)nc2ccc(NC(=O)CCC(=O)NCCc3ccc(Cl)cc3)cc12	-	-	11.7µM	-	-
COc1cccc(CCc2nnc(CCC(=O)N3CCCC3c3nccs3)o2)c1 (stereo unspecified)	-	5.86µM	-	-	-
COC(=O)[C@H]1C[C@H](OC(=O)NCc2ccco2)[C@@]2(O)CN(S(=O)(=O)c3ccc(C)cc3)CC2[C@H]1C(=O)OC (stereo partly specified)	.	.	.	-	.
Cc1ccc(S(=O)(=O)N2CCN(C(C)C(=O)Nc3ccccc3-c3ccccc3)CC2)cc1 (stereo unspecified)	-	7.4µM	9.3µM	.	-
CN(CC(=O)O)Cc1c[nH]c2ccccc12	-	.	.	.	.
COc1ccccc1-c1nnc2sc(COc3ccc(F)cc3)nn12	-	-	1.5µM	-	-
CC(C)NC(=O)C1(C)CCCN1C(=O)c1ccc2c(c1)C(C)(C)CCC2(C)C (stereo unspecified)	.	.	.	-	.
COC(=O)[C@@]1(Cc2ccc(OC)cc2)[C@H]2c3cc(C(=O)N4CCCC4)n(CCO)c3C[C@H]2CN1C(=O)c1ccccc1	-	4.7µM	?	-	-
